Test results published in PubChem BioAssay AID493011 (Sanford-Burnham Center for Chemical Genomics, 2011).
The campaign covered roughly 330,000 compounds. About 1,400 (0.42%) were called active. Only a selection was taken, and actives are over-represented in it overall. Values without a mark were called inactive.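 How the source made its calls: active means at least 40% inhibition at 20 µM here, with at most 30% in a related deaminase screen; inactive means the rest.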

Each compound was assayed against DNA dC->dU-editing enzyme APOBEC-3A (Homo sapiens) (UniProt P31941) (assay: blockers of A3A cytidine deamination on DNA – biochemical, FAM/TAMRA oligo cleavage fluorescence, selectivity assay for APOBEC3G inhibitor project, primary screen (AID 493011;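 further: plate controls were A3A with DMSO for no effect and wells lacking A3A enzyme for full effect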)). Details: recombinant A3A, FAM/TAMRA ssDNA deamination fluorescence; at 20 µM; active compounds read high.
Chain of DNA dC->dU-editing enzyme APOBEC-3A (Homo sapiens) (P31941 whole entry, looked up): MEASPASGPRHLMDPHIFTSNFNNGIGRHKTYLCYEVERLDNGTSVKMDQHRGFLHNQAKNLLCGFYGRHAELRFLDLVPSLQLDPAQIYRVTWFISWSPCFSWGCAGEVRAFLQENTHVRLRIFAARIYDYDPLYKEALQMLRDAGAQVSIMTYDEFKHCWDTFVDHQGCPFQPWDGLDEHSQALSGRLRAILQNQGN

| Compound | inhibition |
| --- | --- |
| CN(C)c1nc(N(C)C)nc(N(C#N)CCCl)n1 | -2.95% |
| CC(=C1C(=O)c2ccccc2C1=O)N1CCN(CCN=Cc2c(O)n(C)c(=O)n(C)c2=O)CC1 | 1.68% |
| O=C(c1cc(S(=O)(=O)N2CCOCC2)ccc1F)N1CCC2(CC1)OCCO2 | 4.32% |
| CCN(CC)CCOC(=O)c1cc2cc(COC)ccc2o1 | 75.9% (active) |
| COc1cc(OC)cc(C2(C#N)CCN(C)CC2)c1 | 3.94% |
| O=C(O)CCn1cc(C=C2C(=O)NC(=S)NC2=O)c(-c2cccc(Br)c2)n1 | 40.8% (active) |
| COC(=O)C1=C(c2cccc(OCc3ccccc3)c2)C[C@@H]2CC[C@H]1N2C(=O)NNCc1ccccc1 | -3.97% |
| CNC(=O)O/N=C(\N)Cc1csc2ccccc12 | 1.51% |
| CC[N+]1(C)CCCC(OC(=O)C(O)(c2ccccc2)c2ccccc2)C1 (stereo not given) | -0.37% |
| CC(=NC1CCN(Cc2ccccc2)CC1)c1c(O)n(C)c(=O)n(C)c1=O | 1.55% |
